The other results are listed elsewhere or left out. Unmarked numbers belong to inactive results. Calls of active or inactive are those of the source.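 The calls were made as follows: active = every replicate shows more than 75% inhibition of signal versus neutral control wells; inconclusive = half to three quarters of replicates exceed 75% inhibition; inactive = fewer than half of replicates exceed 75% inhibition.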
assay: Vibrio harveyi AI-2 signaling luminescence modulation – JMH597 strain, confirmation (AID 2736); settings: Vibrio harveyi JMH597 AI-2 quorum sensing luminescence, 9 h; at 7.5 µM; hits give high values; luxN and CqsS knockout, AI-2 only

Compound	inhibition
Cc1cc(CN(C)C(=O)c2cc(COc3ccc(C)c(C)c3)on2)n[nH]1	97.5% (active)
O=C(/C=C/c1ccc2c(c1)OCCO2)c1ccc(O)cc1	95.7% (active)
Cc1ccsc1C(=O)OCC(=O)c1cc2ccccc2o1	96.8% (active)
CCOc1ccc(/C=N/NC(N)=S)cc1	94.3% (active)
Cc1cccc(CSc2ccc(-c3cccs3)nn2)c1	96.9% (active)
O=C(CCC(=O)c1cccs1)Nc1nc2ccccc2s1	97.8% (active)
COc1ccc(/C(N)=N/OC(=O)Cc2ccccc2)cc1	96% (active)
O=C(Nc1ccc(F)c(Cl)c1)C1CCN(S(=O)(=O)c2cccnc2)CC1	98.4% (active)
Cc1ccc(NC(=O)C2CC2c2ccccc2)cc1 (stereo not drawn)	94.7% (active)
S=C(NCc1ccc(Cl)cc1)NC1CCCCC1	95.5% (active)
COC(=O)c1ccc(SCc2ccccc2)nc1	97.3% (active)
COC(=O)C1CCN(C(=O)c2ccc3oc(Cc4ccc(Cl)cc4)nc3c2)CC1	96.4% (active)
O=S(=O)(Nc1cccc(Oc2ccc(Cl)cc2)n1)c1ccc(F)cc1	99.7% (active)
O=C(COc1ncnc2ccccc12)NC(=O)NCc1ccccc1	96.5% (active)
Cc1ccc(Oc2cnn(-c3ccccc3)c(=O)c2Br)cc1	99.3% (active)
CC(=O)c1cccc(OCc2cc(C(=O)NC(C)Cc3cccnc3)no2)c1 (stereo not drawn)	95.5% (active)
CN(Cc1cnccn1)C(=O)c1cc(COc2cccc(C(F)(F)F)c2)on1	97.2% (active)

Compound	inhibition
COc1cccc(NC(=O)NCc2ccc(F)cc2)c1	95.3% (active)
O=C(Cn1cnc2ccccc2c1=O)Nc1cccc(S(=O)(=O)N2CCCCC2)c1	88.6% (active)
N/C(=N\OC(=O)CCc1ccccc1)c1cccnc1	93.1% (active)
Cc1ccccc1NC(=O)CCOc1ccccc1	91.6% (active)
Cc1ccccc1C(=O)Nc1ccc(N2CCCCCC2)cc1	94.5% (active)
O=C(/C=C/c1ccc2c(c1)OCO2)NCc1ccc(F)cc1	94.2% (active)
Cc1ccc(NS(=O)(=O)c2ccc3c(c2)NC(=O)CO3)cc1	95% (active)
Cc1nn(CC(=O)Nc2ccc(F)cc2)c(=O)c2ccccc12	99% (active)
O=C(COC(=O)C1CCCCC1)Nc1ccc([N+](=O)[O-])cc1	95.3% (active)
CC(CNc1ccc([N+](=O)[O-])cc1)NC(=O)c1ccccc1Br (stereo not drawn)	8.81%
CCOC(=O)c1nn(-c2cccc(C)c2)cc1C(=O)c1ccccc1	93.5% (active)
O=C(c1cc(-c2cccc(O)c2)on1)N1CCc2ccccc2C1	94.4% (active)
Cc1cc(C(=O)OCC(=O)Nc2ccc(F)c(F)c2)c(C)o1	97.8% (active)
Cc1ccc(Cc2nc(-c3cccc(C)c3)no2)cc1	94.6% (active)
CC(C)(C)c1ccc(OC2=CS(=O)(=O)c3ccccc32)cc1	96.6% (active)
O=C1COc2ccc(S(=O)(=O)Nc3ccc(OC(F)(F)F)cc3)cc2N1	99.2% (active)
